# Experimental data taken from PubChem BioAssay AID449762 (Southern Research Specialized Biocontainment Screening …, 2010).
# About 1,900 (0.58%) of roughly 330,000 compounds were called active. About 4% were inconclusive and are not listed. Not all results are given here. Entries with a potency or affinity are not part of this list. Unmarked numbers belong to inactive results. Rule as the data show it: inconclusive = inhibition above about 70% without an active follow-up result; inactive = below that.
# Assay: M. tuberculosis growth inhibition, HTS (AID 449762);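 also: bacterial growth assessed after seven days of incubation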
# Settings: M. tuberculosis H37Rv growth inhibition, 7H9 media; at 25 µM; stronger effect = higher value
row,SMILES,inhibition [%]
1,Cc1sc2ncn(/N=C/c3ccco3)c(=O)c2c1C,-10.2
2,Cc1ccc(/C=N/n2cnc3sc(-c4ccccc4)cc3c2=O)o1,44.5
3,CCCCn1nnnc1SCC(=O)Nc1cccc(C)c1,7.62
4,COc1ccc(CCN(C)C(=O)c2ccc(COc3ccccc3)o2)cc1OC,2.55
5,CC(O)(CS(=O)(=O)Cc1ccccc1)c1ccccc1Cl (centres undefined),-7.18
6,Cn1cnnc1SCC(=O)Nc1nc(-c2ccc(F)cc2)cs1,-5.61
7,CCCn1c(N2CCN(CC(=O)Nc3ccc4c(c3)OCCO4)CC2)nc2ccccc21,-1.09
8,O=C(Nc1cc(N2CCOCC2)ncn1)NC1(C(F)(F)F)Oc2ccccc2O1,-1.34
9,O=C(NCCN1CCOCC1)NC1(C(F)(F)F)Oc2ccc(Cl)cc2O1 (centres undefined),66.9
10,CCOC(=O)c1[nH]c2ccc(F)cc2c1NC(=O)CN1CCc2cc(OC)c(OC)cc2C1,11.2
11,CCOC(=O)c1[nH]c2ccc(OCC)cc2c1NC(=O)CN1CCN(c2ccccc2)CC1,-2.46
12,CNC(=S)N(C)CCc1cc2c(c(OC)c1C=C1C(=O)NC(=O)NC1=O)OCO2,-4.55
13,C[C@@H](C(=O)Nc1ccc2ccccc2c1)[C@@H]1C[C@@]1(C)[C@@H](NC(=O)c1ccccc1)c1ccccc1,27.7
14,Cc1cc(C(=O)N[C@@H](c2ccccc2)[C@]2(C)C[C@H]2[C@@H](C)C(=O)Nc2ccc3ccccc3c2)no1,49.4
15,Cc1ccc(/C=C/C(=O)N2CCN(S(=O)(=O)c3cccs3)CC2)o1,-4.62
16,Cc1ccc(S(=O)(=O)N2CCN(Cc3nc4sc5c(c4c(=O)[nH]3)CCCC5)CC2)cc1,1.29
17,CC(C)c1ccc(/C=N/NC(=O)c2c(Cl)cnn2C)cc1,-0.44
18,Cc1ccc(S(=O)(=O)Oc2ccc(/C=N/NC(=O)c3c(Cl)cnn3C)cc2)cc1,25.4
19,Fc1ccc(CN2CCN(c3ccc(Cl)cc3)CC2)cc1,9.18
20,CCn1c(N)c(C(=O)NCc2cccnc2)sc1=S,-1.76
21,CC(/C=N/n1c(-c2cc(C)[nH]n2)n[nH]c1=S)=C\c1ccccc1,-2.29
22,S=c1[nH]nc(C2CCCCC2)n1/N=C/C(Cl)=C\c1ccccc1,-11
23,S=c1[nH]nc(C2CCCCC2)n1/N=C/c1ccccc1,9.46

row,SMILES,inhibition [%]
1,Cc1cc(-c2n[nH]c(=S)n2/N=C/C(Cl)=C/c2ccccc2)n[nH]1,1.35
2,Fc1cccc2sc(Nc3nc4cc5c(cc4s3)OCCO5)nc12,45.4
3,Cc1c(Cl)cccc1NC(=S)N(CCN(C)C)C(C)c1ccccn1 (centres undefined),0.24
4,CCO[C@@H]1OC(C(=O)Nc2ccccc2)=C[C@H](c2ccc3c(c2)OCO3)[C@H]1CCCO,13.4
5,COc1cc(NC(=O)COC(=O)c2cc(S(=O)(=O)N3CCCCC3)ccc2Cl)c(C)cc1[N+](=O)[O-],-2.58
6,CCN1C(=O)[C@H]2[C@@H](c3ccc(-c4ccc(C(C)=O)cc4)cc3)N3CCC[C@@]3(C(=O)OC)[C@H]2C1=O,21.2
7,COc1ccc(C2c3[nH]c4ccccc4c3C[C@H]3C(=O)N(C4CCN(Cc5ccccc5)CC4)CC(=O)N23)c(OC)c1 (some centres undefined),30.2
8,CCOc1ccc(C2c3[nH]c4ccccc4c3C[C@H]3C(=O)N(C4CC4)CC(=O)N23)cc1OC (some centres undefined),4.59
9,COc1ccc(-c2nc3c(s2)CN(S(C)(=O)=O)CC3)cc1OC,-6.59
10,Cc1nn(-c2ccccc2)c(Cl)c1C(=O)N(C)CC(=O)Nc1cccc(F)c1,0.93
11,CCCn1c(-c2cc(OC)c(OC)c(OC)c2)nc2c1c(=O)[nH]c(=O)n2Cc1ccccc1,-2.63
12,Cc1nn(-c2ccccc2)cc1C(c1c(N)[nH]c(=S)[nH]c1=O)c1c(N)[nH]c(=S)[nH]c1=O,4.9
13,COc1ccc(NS(=O)(=O)c2ccc3nc(COc4ccc(C#N)cc4)[nH]c3c2)cc1,4.82
14,COc1ccc(NS(=O)(=O)c2ccc3nc(COc4ccc5ccccc5c4)[nH]c3c2)cc1,0.01
15,CCOc1ccc(N2C(=O)C3CC(C)=C(C)CC3C2=O)c([N+](=O)[O-])c1 (centres undefined),-11.3
16,CCCCCn1c(SC(C)C(C)=O)nc2c1c(=O)[nH]c(=O)n2C (centres undefined),-12.7
17,Cc1cc(Cl)c(OCCCN(C)C)c(Br)c1,2.02
18,COc1ccc2c([N+](=O)[O-])c(Cl)[nH]c2c1,-1.29
19,COc1cc2[nH]c3c(Cl)ncnc3c2cc1OC,-3.36
20,CCOC(=O)C1=C(C)OC(N)=C(C#N)C1c1c(C)nn(-c2ccccc2)c1Cl (centres undefined),-3.55
21,Cc1ccc2c(c1)nnn2C1CCN(CC(=O)c2ccc(Cl)cc2)CC1,2.57
22,Cc1ccc2c(c1)nnn2C1CCN(CC(=O)Nc2ccc(F)cc2)CC1,-1.73
23,CCSC(=Nc1ccccc1)C1=C(O)COC1=O,3.26

row,SMILES,inhibition [%]
1,OC(CNCCc1c[nH]c2ccccc12)c1ccccc1 (centres undefined),-1.92
2,NCC(c1ccc(Cl)cc1Cl)c1c[nH]c2ccccc12 (centres undefined),34.8
3,COC(=O)c1sc(N)c(C(=O)OC)c1COC(=O)C1CC(=O)N(Cc2ccco2)C1 (centres undefined),-7.71
4,CCOc1ccc(CCNS(=O)(=O)c2ccc3c(c2)NC(=O)CO3)cc1OCC,-0.19
5,c1ccc(NCc2nc3ccccc3n2CCOc2ccccc2)cc1,5.47
6,CCOc1ccc(NCc2nc3ccccc3n2CCOc2ccccc2)cc1,33.8
7,CCNc1nc(NCC)nc(N/N=C/c2ccccc2)n1,-2.44
8,O=[N+]([O-])c1ccc(/C=N/Nc2nc(N3CCCCCC3)nc(N3CCCCCC3)n2)o1,-9.1
9,CC(C)NS(=O)(=O)c1ccc(CCC(=O)N2CCC(C(N)=O)CC2)cc1,-7.28
10,Cc1ccccc1C(=O)Oc1cc(N)n(S(C)(=O)=O)n1,-5.9
11,NCCCn1c(C(=O)c2ccc(Cl)cc2)c2ccc(C(F)(F)F)cc2[n+]1[O-],1.61
12,NC(=O)CCCn1c(C(=O)c2ccc(Cl)cc2)c2ccc([N+](=O)[O-])cc2[n+]1[O-],-3.8
13,COc1ccc(CCN2CC(C(=O)NCc3ccco3)CC2=O)cc1OC (centres undefined),-1.89
14,CCN1CCN(c2ccc(S(=O)(=O)N3CCOCC3)cc2NC(=O)COc2ccc(F)cc2Cl)CC1,2.58
15,C[C@H](NC(N)=O)C(=O)Nc1ccc(OCc2ccccc2)cc1,2.2
16,C/C(=N\NC(=O)c1ccc(C)cc1C)c1ccc2c(c1)Nc1ccccc1S2,7.51
17,C/C(=N\NC(=O)c1ccccc1F)c1ccc2c(c1)Nc1ccccc1S2,-0.8
18,O=C1C=C(c2cccc3c2sc2ccccc23)C[C@@H](c2ccc(Cl)cc2)C1,-0.695
19,CCCC(=O)Nc1ccc(C(N)=O)cc1,-1.73
20,CSc1ccc(/C=C/C(=O)Nc2ccccc2)cc1,10.6
21,CSc1nsc(SCC(=O)NC2CCCCC2)n1,66.1
22,Cc1nnc(SCC(=O)N2CCCCC2)s1,-0.73
23,COc1cc(OC)c(C(=O)OCC(=O)Nc2c(C)n(C)n(-c3ccccc3)c2=O)cc1OC,1.54

row,SMILES,inhibition [%]
1,O=C1NC[C@H](c2ccccc2)N(CC2CCCCC2)C1=O,-2.23
2,C/C(=N\Nc1ccccc1)c1cccc(N)c1,-1.02
3,C/C(=N\Nc1ccc([N+](=O)[O-])cc1)c1ccc(N)cc1,-12.2
4,Cn1cnc(S(=O)(=O)N2CCN(c3ccc(Cl)cc3)CC2)c1,1.05
5,CC(C)COC(=O)Nc1ccccc1C(=O)N1CCOCC1,-0.44
6,Cc1ccc(N(Cc2cc3ccccc3[nH]c2=O)S(C)(=O)=O)cc1,-5.78
7,O=c1[nH][nH]c(-c2ccccc2O)c1C(C[N+](=O)[O-])c1ccccc1 (centres undefined),25.6
8,Cc1[nH]c2ccccc2c1C(C[N+](=O)[O-])c1cccc(O)c1 (centres undefined),0.72
9,O=C(N/N=C/c1ccco1)c1cc(-c2cccc(Br)c2)nc2ccccc12,5.09
10,CCOc1ccc2nc(N/C(N)=N/C(=S)Nc3ccc(OC)cc3)nc(C)c2c1,1.27
11,CCNC(=S)/N=C(\N)Nc1nc(C)c2cc(C)ccc2n1,26.4
12,CCOc1ccc2nc(N/C(N)=N/C(=S)Nc3ccc(C)c(C)c3)nc(C)c2c1,39.5
13,Cc1cccc(NC(=S)/N=C(\N)Nc2nc(C)c3cc(C)ccc3n2)c1,8.71
14,COc1ccc(N2CCN(C(=O)c3cc4cc(Cl)ccc4[nH]3)CC2)cc1,-7.94
15,COc1ccc(Cl)cc1NC(=O)CN1CCCCCC1,-5.19
16,Cc1ccc(S(=O)(=O)CC(=O)N2CCN(c3ccc(F)cc3)CC2)cc1,-10.4
17,O=c1c2ccccc2c(=O)n2n1Cc1ccccc1C2,0
18,Cc1cccc(/C=C/C(=O)c2ccc(N3CCOCC3)cc2)c1,-1.54
19,CCC1CSC(Nc2ccc(C(=O)/C=C/c3ccc(Oc4ccccc4)cc3)cc2)=N1 (centres undefined),4.72
20,Cc1ccc(N(CC(O)CN2C(=O)NC(C)(C)C2=O)S(=O)(=O)c2ccc([N+](=O)[O-])cc2)cc1 (centres undefined),0.97
